# Measurements from ChEMBL document CHEMBL3988442, “University of Dundee, Small-Polar-MMV Screening Library” (2021).
# In all, about 69,000 compounds went through this assay and about 950 (1.4%) showed an effect of 50% or more. For the sample, strong results were picked, then their nearest neighbours and some compounds at random.
# System: Mycobacterium tuberculosis
# Test: Cornell M. t heat shock assay; further: in the data most compounds retested in dose-response had high values
# Format: functional, organism-based
# Parameters: dose or concentration left out as unconfirmed
row,Compound,Percent Effect
1,CCN1C(=O)CC(N(C)Cc2nc3ccccc3c(=O)[nH]2)C1=O (configuration not stated),16.93%
2,Cc1nc(-n2nc(C3CC3)cc2NC(=O)C(C)C)[nH]c(=O)c1C,96.45%
3,Clc1ccc2cccnc2c1CN1CCCC1Cn1cncn1 (configuration not stated),52.22%
4,NC(=O)CN1CCC(c2csc(Nc3cnccn3)n2)CC1,-13.81%
5,Cc1cc(C(F)(F)F)nc(CCNC(C)Cn2cncn2)n1 (configuration not stated),16.73%
6,Cc1nc(CN2CCc3ncnc(-c4cccnc4)c3CC2)cs1.O=C(O)C(F)(F)F.O=C(O)C(F)(F)F,-25.69%
7,CNC(=O)C1CNCCN1C(=O)c1ccc(C(F)(F)F)nc1C.Cl (configuration not stated),13.87%
8,COc1ccc(CNC(Cc2ccsc2)c2ccc(C)cn2)cc1OC.Cl (configuration not stated),97.07%
9,CCc1cc(=O)n(CCNC(=O)Nc2ccc(OC(F)(F)F)cc2)cn1,32.6%
10,CC(C)c1nn(C)c(N(C)C)c1CNC(C)c1ccc2c(c1)OCO2.Cl (configuration not stated),11.17%
11,CN(C)CCO[C@@H]1CC[C@H]2[C@H]1OCCN2C(=O)COc1ccccc1.O=C(O)C(F)(F)F,10.1%
12,CCc1cc(C(=O)N2CCCC(Cc3ccc(NC)nn3)C2)on1 (configuration not stated),-39.14%
13,Cc1ccc(C(C)N(C)Cc2nc3c(cnn3C)c(=O)[nH]2)c(C)c1 (configuration not stated),-15.24%
14,CN(C)S(=O)(=O)N1CCN(c2ccnc(N3CCCCC3)n2)CC1,-3.243%
15,CCCn1cc(-c2cc(-c3c[nH]cn3)c(C#N)c(N)n2)c(C)n1,15.71%
16,Fc1ccccc1CN(CCCn1ccnc1)CC1CCOC1.O=C(O)CC(O)(CC(=O)O)C(=O)O (configuration not stated),-23.62%
17,Cc1[nH]/c(=N/C(=O)Cn2nc(N3CCOCC3)ccc2=O)sc1C,-6.271%
18,Cc1ccc(CN(CCCn2ccnc2)Cc2c[nH]nc2C(C)(C)C)s1.O=C(O)CC(O)(CC(=O)O)C(=O)O,9.157%
19,CC1CN(CC2CCCCC2)CCN1c1ccc2nncn2n1 (configuration not stated),16.09%
20,Cc1cnn(CC2CCCCN2Cc2nc(C)c3ccccc3n2)c1 (configuration not stated),67.77%
21,CC(=O)N1CCC(=O)N(C2CCCC2)Cc2ccccc21,18.8%
22,O=C(O)C(F)(F)F.O=C1COC2(CCN(CC3CCC3)CC2)CN1c1cncnc1,-21.31%
23,CCCn1ccnc1CNC(=O)C1COc2cc(OC)ccc2C1 (configuration not stated),80.42%

row,Compound,Percent Effect
1,COc1ccc(CN2CCC3(CC(=O)N(c4cncnc4)C3)C2)cc1.O=C(O)C(F)(F)F (configuration not stated),-12.31%
2,O=C(O)C(F)(F)F.c1cnc(N2Cc3nccn3CC(COc3cccnc3)C2)nc1 (configuration not stated),-4.281%
3,CN(CC(=O)N(C)C1CCCCC1)Cc1nc2c(cnn2C)c(=O)[nH]1,-5.559%
4,O=C(CC1CC1)N1CC[C@H]2[C@@H]1CCC(=O)N2c1cccnc1.O=C(O)C(F)(F)F,-6.311%
5,O=C(CN1CCOC(CNc2cccnn2)C1)N1CCCCC1 (configuration not stated),57.16%
6,O=C(NCc1ccco1)Nc1cccc(S(=O)(=O)C(F)F)c1,31.42%
7,O=C(C1CC1)N1CC[C@@H]2[C@H](CC1)N(Cc1cccnc1)CCS2(=O)=O.O=C(O)C(F)(F)F.O=C(O)C(F)(F)F,-20.85%
8,CCCC(O)CN1CCC(=O)N(CC)Cc2cc3c(cc21)OCO3 (configuration not stated),53.46%
9,CCn1nc(C)c2nc(C)nc(NC3CCCC3)c21,69.93%
10,Cc1nc(CN2C(=O)C[C@H]3[C@H]2CCN3CC2CCOC2)cs1.O=C(O)C(F)(F)F (some centres not stated),-4.028%
11,Cc1ccc2cc(C(=O)NCCN3CCS(=O)(=O)CC3)c(C)nc2c1,96.87%
12,COCCN1CCC2(CC1)CC(NC(=O)CN(C)C)c1ccccc1O2.O=C(O)C(F)(F)F.O=C(O)C(F)(F)F (configuration not stated),-9.867%
13,O=C(O)C(F)(F)F.O=C(c1ccsc1)N1CCO[C@@H]2CN(Cc3nccs3)C[C@@H]2C1,10.37%
14,Cc1ccoc1C(=O)N1CCc2ccc(=O)n(CCN(C)C)c2CC1.O=C(O)C(F)(F)F,-10.47%
15,COc1ccc(C)cc1CN1CCCC1c1noc(C2CC2)n1 (configuration not stated),82.36%
16,Cn1cc(CN2C[C@H]3CCC[C@@]3(COCC3CC3)C2)cn1.O=C(O)C(F)(F)F,12.92%
17,O=C(O)C(F)(F)F.O=C(O)C(F)(F)F.c1cncc(-c2nnn3c2COCC(CNCC2CCOCC2)C3)c1 (configuration not stated),-15.79%
18,c1[nH]c(CC2CCCC2)nc1CN1CCCC2(CCOC2)C1 (configuration not stated),-0.6443%
19,c1ccc(-c2nc3c(c(NCc4n[nH]c5c4CCC5)n2)CCNC3)cc1,105.2%
20,COCC1CN(S(=O)(=O)N(C)C)Cc2ncn(CC3CC3)c21.O=C(O)C(F)(F)F (configuration not stated),-32.61%
21,Cc1nnc([C@@]23CCO[C@@H]2CCN(S(C)(=O)=O)C3)o1,-10.32%
22,CCN1c2ccc(-c3cncn3CC(=O)NC(C)(C)C)cc2CC1C.Cl (configuration not stated),85.85%
23,O[C@@H]1CN(c2cnc3ccccc3n2)CC[C@H]1c1ccc2c(c1)OCO2,107.1%

row,Compound,Percent Effect
1,Cc1ccc(N2CC[C@H]3C[C@H](C(=O)NCc4ccco4)O[C@@H]3C2)cc1.O=C(O)C(F)(F)F,4.102%
2,CC[C@@H]1N(Cc2nccs2)CCC[C@]12CCC(=O)N2C.O=C(O)C(F)(F)F,-9.457%
3,Cn1ccnc1CN1CCc2onc(COCC3CC3)c2C1.O=C(O)C(F)(F)F,34.07%
4,O=C(NCC1CC2(CO1)CN(Cc1cccs1)C2)C1CCC1.O=C(O)C(F)(F)F (configuration not stated),-27.85%
5,CCC(C)N1CCC2(CC1)CN(c1cncnc1)C(=O)CO2.O=C(O)C(F)(F)F (configuration not stated),-21.63%
6,CN(C)[C@@H]1CCN(C(=O)c2cccc(C#N)c2)[C@H]1Cc1cnn(C)c1.O=C(O)C(F)(F)F,5.533%
7,CN1C(=O)[C@H](OC(N)=O)[C@@H](C(=O)Nc2ccccc2)C12CCNCC2,31.45%
8,O=C1N(Cc2ccc(F)c(F)c2)CCCC12CCN(C1CCCCC1)C2 (configuration not stated),88.26%
9,CCC(=O)N1CCc2[nH]cnc2C12CCN(C(=O)c1snnc1C)CC2,-5.563%
10,CO[C@@H]1CO[C@@]2(CCCN(Cc3nc(C)cs3)C2)C1.O=C(O)C(F)(F)F,0.7459%
11,COc1ccccc1CN1CCCCC1c1n[nH]cc1-c1cc(C)no1.Cl (configuration not stated),14.98%
12,O=S(=O)(c1ccccc1)N1C(CN2CCOCC2)[C@]2(O)CC[C@H]1CC2 (some centres not stated),-28.69%
13,Cc1cccc(-c2ccc(C(=O)N3CCSCC3)c(=O)[nH]2)c1,96.07%
14,CN(C)C(=O)N1CCC2(CC1)CN(Cc1ccccn1)C(=O)CO2.O=C(O)C(F)(F)F,-0.5573%
15,O=C(O)C(=O)O.c1cc(CN2CCC(c3ccc4c(c3)OCO4)CC2)ccn1,-9.586%
16,CC(C)COC(=O)N1CC(=O)N(Cc2ccc(Cl)cc2)CC(O)C1 (configuration not stated),47.42%
17,Cc1nc(NCc2noc(C3CCCO3)n2)c2ccsc2n1 (configuration not stated),12.93%
18,c1cnc(N2CCC(c3n[nH]c4ncccc34)C2)nc1 (configuration not stated),-8.956%
19,COc1ccc(C(C)NCc2ccsc2)cc1Cn1cccn1 (configuration not stated),-10.38%
20,COc1ccccc1CNC(=O)C1=NN(c2ccc(C)cc2)C(=O)CN1,73.51%
21,CCNC(=O)CCc1c(C)nc2cc(O)nn2c1C,0.7588%
22,COCC(=O)N(C)Cc1nc(N2CCCC2)ncc1-c1ccncc1.Cl,-16.19%
23,CN(Cc1coc(-c2ccccc2)n1)CC1CCCN1c1cccnn1 (configuration not stated),7.112%

row,Compound,Percent Effect
1,CN(C)S(=O)(=O)c1ccc(-c2nc(C#N)c(NC3CC3)o2)o1,78.01%
2,c1coc(-c2nc3c(c(NCc4n[nH]c5c4CCC5)n2)CCNCC3)c1,-50.31%
3,Cc1nc2ccccc2nc1CN1CCCC1Cn1cncn1 (configuration not stated),3.442%
4,Cc1cccnc1CN1CCOC(Cc2cccc3ccccc23)C1 (configuration not stated),106.2%
5,Cc1ccc2c(c1)CN(C(=O)c1ccncc1)C(CN(C)C)CO2.Cl (configuration not stated),-12.12%
6,CC[C@]12CN3C[C@](C)(CN(C1)C3c1[nH]c(=O)[nH]c(=O)c1C)C2=O (some centres not stated),68.87%
7,CCOCC(O)CN1CCN(C(=O)Cc2ccc(C)cc2)CC1 (configuration not stated),-41.68%
8,COC(=O)CC(C)(C)CC(=O)N1CCC(C(F)(F)F)CC1,-1.161%
9,CC(C)c1nn(C)c(N(C)C)c1CNC1CCOc2c(F)cccc21.Cl (configuration not stated),0.8128%
10,CCN1CCOCC2(CCCN(C(=O)c3ccncc3F)C2)C1.O=C(O)C(F)(F)F (configuration not stated),-0.7478%
11,Cc1ccc(CNC(c2cccc(F)c2)c2nccn2C)o1.Cl (configuration not stated),79.6%
12,O=C(O)C(F)(F)F.c1ccc(CN2CCCn3nnc(CNc4ncccn4)c3C2)nc1,11.56%
13,Cc1ccc(CN(C)C(=O)CN2CCCC2c2cnn(C)c2)o1 (configuration not stated),15.31%
14,Cc1c[nH]c(C2CCCN(Cc3ccccc3C(=O)O)C2)n1.O=CO (configuration not stated),-20.14%
15,COCC(C)NC(=O)c1cn(C(C)(C)C)c2ncccc12 (configuration not stated),-8.611%
16,CN(Cc1nc(N)nc(N(C)C)n1)Cc1cccc2ccccc12,-5.133%
17,Cc1cccc(CN2CCc3onc(Cn4cccc4)c3C2)n1.O=C(O)C(F)(F)F,14.85%
18,Cc1ccc2c(c1)C(NC1CC1)CC21CCNCC1.Cl (configuration not stated),-15.52%
19,CCCOCC(=O)N1CCCN(Cc2csc(CC)n2)CC1,22.03%
20,COc1ccccc1CNC(Cc1cccs1)c1nc(C)c(C)s1.Cl (configuration not stated),6.532%
21,Cc1ccc(CN2CCC3(CCC(=O)N3CC(=O)N(C)C)CC2)s1.O=C(O)C(F)(F)F,11.8%
22,Cl.NC(=O)C1CN(c2ccc(F)cc2)CCN1 (configuration not stated),7.399%
23,CN(C)CCN1CCO[C@@H]2CN(C(=O)c3cccs3)CC[C@@H]2C1.O=C(O)C(F)(F)F.O=C(O)C(F)(F)F,-0.5819%
